# Inconclusive results are not listed. A number with no mark means an inactive call. Calls of active or inactive are those of the source. Calls follow the shape of the dose curve; as a rule, active = well fitted cell-killing curve with a large enough effect; inconclusive = small, poorly fitted or top-dose-only effect, or effect the other way; inactive = no such curve, though single readings can be large or run the other way.
# Assay: Quantitative High-Throughput drug screen in 47 multiple myeloma cell lines against the NCATS MIPE library collection: OCIMY7_PLB cell viability assay (AID 1918987); also: nearly all actives have a fitted effect of over 65% in size
# Details: OCI-MY7 myeloma viability, CellTiter-Glo ATP, 48 h; series mostly up to 45.8 µM; viability (% of DMSO): at the top concentration
# Text: PI: Beverly A. Mock Ph.D.
# Laboratory of Cancer Biology and Genetics,
# Center for Cancer Research, National Cancer Institute,
# National Institute of Health, Bethesda, Maryland
# Drug resistance and disease progression are common in multiple myeloma (MM) patients, underscoring the need for new therapeutic combinations. […] We hypothesized that effective combinations would reduce MYC expression and enhance p16 activity. […] These preclinical data identify potentially useful drug combinations for evaluation in drug-resistant MM and reveal potential mechanisms of combined drug sensitivity.
# Described herein is the primary MIPE qHTS used to cherrypick compounds. Validated compounds were then further tested for potential synergistic activiy.
# [1] Peat TJ, Gaikwad SM, Dubois W, Gyabaah-Kessie N, Zhang S, Gorjifard S, Phyo Z, Andres M, Hughitt VK, Simpson RM, Miller MA, Girvin AT, Taylor A, Williams D, D'Antonio N, Zhang Y, Rajagopalan A, Flietner E, Wilson K, Zhang X, Shinn P, Klumpp-Thomas C, McKnight C, Itkin Z, Chen L, Kazandijian D, Zhang J, Michalowski AM, Simmons JK, Keats J, Thomas CJ, Mock BA. Drug combinations identified by high-throughput screening promote cell cycle transition and upregulate Smad pathways in myeloma. Cancer Lett. 2023 Aug 1;568:216284. doi: 10.1016/j.canlet.2023.216284. Epub 2023 Jun 24. PMID: 37356470; PMCID: PMC10408729.
# SEQUENCE No. (e.g., 1, 2, 3, etc.); […] (e.g., Cells, Incubation, Reagent, etc.); VALUE and DESCRIPTION.
# 1; Cells; 5 uL; white, solid bottom 1536-well Greiner assay plate.
# 2; Compounds; 23 nL; Kalypsis pin tool (Wako USA) equipped with a 1536-well pin head to transfer to the assay plates.
# 3; Incubation; 48 hours; 37C incubation.
# 4; Reagent;5uL; CellTiter Glo (Promega).
# 5; Detector; 425V; Luminescence; Viewlux PerkinElmer.
# NOTES (numbers refer to Sequence numbers above)
# 1. The cell-based screening methods employed in this study were like those previously published. Briefly, the corresponding myeloma cell lines were screened in 1,536-well plates with 500 cells, 5-uL per well for inhibition of cell viability (assessed by measuring ATP levels with CellTiterGlo).
# 2. NCATS MIPE 4.0 library of approved and investigational drugs were added using the Kalypsis pin tool. Wells treated with DMSO only for 100% viability and media only for 0% viability were used as controls.
# 3. The assay plates were covered and incubated for 48 hours in a 37C, 5% CO2 incubator with controlled humidity.
# 4. After 48 hours, CellTilter-GloTM luminescent substrate mix (Promega) reagent was added to the assay plate and plates we incubated for 5 min at room temperature.
# 5. Signal was measured as median relative luminescence units on a ViewLux (PerkinElmer) multiplate reader.
# [1] Heske CM, Davis MI, Baumgart JT, Wilson K, Gormally MV, Chen L, Zhang X, Ceribelli M, Duveau DY, Guha R, Ferrer M, Arnaldez FI, Ji J, Tran HL, Zhang Y, Mendoza A, Helman LJ, Thomas CJ. Matrix Screen Identifies Synergistic Combination of PARP Inhibitors and Nicotinamide Phosphoribosyltransferase (NAMPT) Inhibitors in Ewing Sarcoma. Clin Cancer Res. 2017 Dec 1;23(23):7301-7311. doi: 10.1158/1078-0432.CCR-17-1121. Epub 2017 Sep 12. PMID: 28899971; PMCID: PMC6636827.
# Potency is read from the fitted curve at half-maximal effect.
Compound,Potency,viability (% of DMSO)
CC1=C(O)C(=O)C=C2C1=CC=C1[C@@]2(C)CC[C@@]2(C)[C@@H]3C[C@](C)(C(=O)O)CC[C@]3(C)CC[C@]12C,0.296 µM (active),
CCOC(=O)c1cncn1[C@H](C)c1ccccc1,,126%
CCOC(=O)Nc1ccc(NCc2ccc(F)cc2)cc1N,10.5 µM (active),
CC(C)(C)c1cc(C=C(C#N)C#N)cc(Br)c1O,4.69 µM (active),
Cc1ccccc1-n1c(Cn2ncc3c(N)ncnc32)nc2cccc(C)c2c1=O,3.32 µM (active),
C[C@@H]1O[C@@H](O[C@@H]2C=C3CC[C@@H]4[C@@H](CC[C@]5(C)[C@H](c6ccc(=O)oc6)CC[C@@]45O)[C@@]3(C)CC2)[C@H](O)[C@H](O)[C@H]1O,0.0132 µM (active),
CCN(CC)C(=O)c1ccc(C2=CC3(CCNCC3)Oc3cccc(O)c32)cc1,,245%
N#C[C@H](O[C@@H]1O[C@H](CO[C@@H]2O[C@H](CO)[C@H](O)[C@H](O)[C@H]2O)[C@H](O)[C@H](O)[C@H]1O)c1ccccc1,10.5 µM (active),
C[C@H]([C@H](O)CCC(C)(C)O)[C@H]1CC[C@@]2(O)C3=CC(=O)[C@@H]4C[C@@H](O)[C@@H](O)C[C@]4(C)[C@@H]3CC[C@]12C,,196%
Cc1c(C(=O)c2cccc3ccccc23)c2cccc3c2n1[C@H](CN1CCOCC1)CO3,13.2 µM (active),
C=CCON=C(C[C@H]1O[C@@H]2O[C@]3(C)CC[C@@H]4[C@H](C)CC[C@@H]([C@H]1C)[C@@]24OO3)[C@H]1O[C@@H]2O[C@]3(C)CC[C@H]4[C@H](C)CC[C@@H]([C@@H]1C)[C@@]24OO3,0.105 µM (active),
C[C@@H]1CC[C@@]2(OC1)O[C@H]1C[C@H]3[C@@H]4CC=C5C[C@@H](O[C@@H]6O[C@H](CO)[C@@H](O[C@@H]7O[C@@H](C)[C@H](O)[C@@H](O)[C@@H]7O)[C@H](O)[C@@H]6O[C@@H]6O[C@@H](C)[C@H](O)[C@@H](O)[C@@H]6O)CC[C@]5(C)[C@@H]4CC[C@]3(C)[C@@H]1[C@H]2C,3.32 µM (active),
O=c1[nH]c2ccc(Cl)cc2c(N[C@@H]2CN3CCC2CC3)c1-c1nc2ccccc2[nH]1,0.059 µM (active),
CO[C@H]1CCC(O[C@H]2C[C@H]([C@]3(C)CC[C@]4(C[C@H](O)[C@@H](C)[C@@H]([C@@H](C)C=C(C)C(=O)[C@H](C)C[C@H](C)C(=O)O)O4)O3)O[C@]3(O[C@@H]([C@H]4O[C@@](O)(CO)[C@H](C)C[C@H]4C)C[C@H]3C)[C@H]2C)O[C@H]1C (stereo not given in full),0.935 µM (active),
CCNC(=O)CC1N=C(c2ccc(Cl)cc2)c2cc(OC)ccc2-n2c(C)nnc21 (stereo not given),18.7 µM (active),
C=C1C[C@H]2[C@H]3CCC(=O)[C@@]3(C)CC[C@@H]2[C@@]2(C)C=CC(=O)C=C12,9.35 µM (active),
CC(=O)Nc1ccc(OC[C@](C)(O)C(=O)Nc2ccc([N+](=O)[O-])c(C(F)(F)F)c2)cc1,10.5 µM (active),
CCN1C[C@]2(OC(=O)c3ccccc3NC(C)=O)CC[C@H](OC)[C@@]34[C@H]5CC6[C@@H](OC)C[C@](O)(C(C[C@@H]23)[C@@H]14)[C@@]5(O)[C@@H]6OC,,170%
C[C@]12Cc3cn[nH]c3C[C@@H]1CC[C@@H]1[C@H]2CC[C@@]2(C)[C@H]1CC[C@]2(C)O,,182%
NC1CC1c1ccccc1 (stereo not given),,158%

Compound,Potency,viability (% of DMSO)
CCc1c(C(=O)C(N)=O)c2c(OCC(=O)O)cccc2n1Cc1ccccc1,,168%
C[C@](O)(COc1ccc(C#N)cc1)C(=O)Nc1ccc(C#N)c(C(F)(F)F)c1,26.4 µM (active),
CC(=O)O[C@@]12CO[C@H]1C[C@H](O)[C@@]1(C)C(=O)[C@H](O)C3=C(C)[C@@H](O)C[C@@](O)([C@@H](OC(=O)c4ccccc4)[C@@H]21)C3(C)C,2.09 µM (active),
CC[C@H]1C=CC=CC[C@@H](C)[C@H](O)[C@@](C)(O)C(=O)[C@@H](C)[C@H](O)[C@@H](C)C(=O)[C@@H](C)[C@H](O)[C@@H](C)C=CC(=O)O[C@@H]2[C@@H](C)[C@H](CC1)O[C@]1(CC[C@H](C)[C@H](C[C@@H](C)O)O1)[C@H]2C,0.001 µM (active),
Cc1ccccc1-n1c(Cn2cnc3c(N)ncnc32)nc2cccc(C)c2c1=O,1.32 µM (active),
CC[C@@H]1[C@@H](C)O[C@@](O)([C@@H](C)[C@H](O)[C@H](C)[C@H]2OC(=O)C=CC=C[C@@H](C)[C@@H]([C@@H](C)[C@@H](O)[C@H](C)[C@@]3(O)C[C@H](O[C@H]4C[C@H](O)[C@H](O)[C@H](C)O4)[C@H](CC)[C@@H](C)O3)OC(=O)C=CC=C[C@@H]2C)C[C@H]1O[C@H]1C[C@H](O)[C@H](O)[C@H](C)O1,0.662 µM (active),
COC[C@H]1OC(=O)c2coc3c2[C@@]1(C)C1=C(C3=O)[C@@H]2CC[C@H](O)[C@@]2(C)C[C@@H]1OC(C)=O,0.418 µM (active),
CN1[C@H]2CC(O)C[C@H]1[C@H]1O[C@H]12 (stereo not given in full),3.32 µM (active),
COc1ccc(C(=O)c2c(C)n(CCN3CCOCC3)c3cc(I)ccc23)cc1,5.9 µM (active),
O=C(Nc1ccncc1)C(=O)c1cn(Cc2ccc(Cl)cc2)c2ccccc12,0.001 µM (active),
COC1=C[C@@H]2[C@@H]3Cc4ccc(OC)c(O)c4[C@]2(CCN3C)CC1=O,3.32 µM (active),
CCN1CCN(C(=O)Cc2ccc(Nc3ncc(F)c(Nc4ccc(C(=O)Nc5ccccc5Cl)cc4)n3)cc2)CC1,0.526 µM (active),
CC=C(C)C(=O)O[C@H]1C(C)=C2[C@@H]3OC(=O)[C@@](C)(O)[C@@]3(O)[C@@H](OC(=O)CCC)C[C@](C)(OC(C)=O)[C@@H]2[C@@H]1OC(=O)CCCCCCC,0.264 µM (active),
CCOP(=O)(OCC)C(C)NC(=O)N(CCCl)N=O (stereo not given),,128%
CC(C)(O)C=CC(=O)[C@](C)(O)[C@H]1[C@H](O)C[C@]2(C)[C@@H]3CC=C4[C@@H](C=C(O)C(=O)C4(C)C)[C@]3(C)C(=O)C[C@@]12C,0.0235 µM (active),
CC(=Cc1csc(C)n1)[C@@H]1C[C@H]2O[C@@H]2CCC[C@H](C)[C@@H](O)[C@@H](C)C(=O)C(C)(C)[C@@H](O)CC(=O)O1,,31%
Cc1c(C(=O)Nc2cccc(C(F)(F)F)c2)cc(-c2ccccc2)n1CCCN1CCOCC1,0.372 µM (active),
C=C[C@@H]1CN2CCC1C[C@@H]2[C@@H](O)c1ccnc2ccccc12 (stereo not given in full),7.43 µM (active),
O=S(=O)(CC1CS1)c1ccc(Oc2ccccc2)cc1 (stereo not given),5.26 µM (active),
NC1=NC(=O)N2CC12 (stereo not given),20.9 µM (active),

# Source: PubChem BioAssay (NCATS)
